The record followed here is PubChem BioAssay (NCATS).

Inconclusive results are not listed. Values without a mark were called inactive. Activity calls are given as the source filed them. Calls come from the whole dose curve; as a rule, active = well fitted curve in the direction sought with a large enough effect; inconclusive = small, poorly fitted or top-dose-only effect, or another doubt; inactive = no such curve, though single readings can be large; an effect the other way counts as inactive or inconclusive.

The nature of assay [1]: qHTS to identify inhibitors of the type 1 interferon - major histocompatibility complex class I in skeletal muscle: primary screen against the NCATS Pharmaceutical Collection (AID 1347407).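 Note: luminescence of HiBiT knocked into endogenous HLA-B as interferon-induced MHC class I level.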 Note: potency is the fitted concentration of half-maximal effect. In short, it runs like this: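 Immortalized human myoblasts (C25cl48) with HiBiT knocked into endogenous HLA-B*08:01 were stimulated with 4 ng/ml IFN-beta and treated with compounds (8-point, 1:5, top 46 uM final) for 24 h at 37 C; HiBiT lytic luminescence read.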
A general note: qHTS replaces the single test concentration by a dilution series.

Assay [2] has as its target Protein phosphatase 1D (Homo sapiens) (UniProt O15297). The assay is described as follows: RapidFire Mass Spectrometry qHTS Assay for Modulators of WT P53-Induced Phosphatase 1 (WIP1) (AID 1347424).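 Note: amount of dephosphorylated VEPPL-S-QETFS peptide product formed by WIP1; series mostly up to about 63 µM; plate controls were DMSO wells for no effect and GSK830371 inhibitor control at 10 µM for full effect.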 The gist of the method: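 10 nM WIP1 + cpd, 1 h RT; + 2 uM VEPPL-pS-QETFS, 5 min RT; stop 0.5% formic acid; labelled product standard 1 uM; RapidFire MS. Buffer 50 mM Tris pH 7.5, 30 mM MgCl2, 1 mM TCEP.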

Assay [3] shares this target. Put plainly: Rhodamine-PBP qHTS Assay for Modulators of WT P53-Induced Phosphatase 1 (WIP1) (AID 1347425). Note: % of control where 0% means no effect. The gist of the method:
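The read-out is the change in Rhodamine-PBP fluorescence (f1 - f0, ex 525/em 598 nm) as Pi is released, read each minute for 11 min. Final reaction: 5 nM WIP1, 10 uM phosphopeptide VEPPL-pS-QETFS, 10 uM Rh-PBP, 50 mM Tris-HCl pH 7.5, 30 mM MgCl2. Compound was preincubated with enzyme for 1 hour at room temperature.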

The nature of assay [4]: Primary qHTS for inhibitors of La Crosse Virus (LACV) - induced cell death in SH-SY5Y cells (AID 1508616).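 Note: top concentration of the series differs between compounds; 0% = infected DMSO wells and 100% = uninfected DMSO wells; higher means more rescue of cells from virus-induced death.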 In short, it runs like this: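 Protection against LACV-induced cell death is scored in SH-SY5Y cells exposed to compounds and virus (0.01 MOI) for 6 days. Data normalized to virus-infected DMSO wells and virus-free DMSO wells.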
The target of assay [5] is Calcium and integrin-binding protein 1 (Homo sapiens) (UniProt Q99828). The assay is described as follows: Primary qHTS for Identification of Calcium Integrin Binding Protein 1 (CIB1) Competitor (AID 1508620).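 Note: GST tagged CIB1 binding a fluorescein labelled alphaIIb integrin peptide tracer; top concentration of the series differs between compounds; % is set by controls: 0 for no effect and ±100 for the full control effect.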 The gist of the method: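 CIB1-GST (1 uM final) and compound incubated 15 min at room temperature before adding FITC-alphaIIb peptide tracer (100 nM final). Competition for binding read by fluorescence polarization (ex 480, em 540) after another 15 min at room temperature.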
Chain of Calcium and integrin-binding protein 1 (Homo sapiens) (Q99828 whole entry, looked up): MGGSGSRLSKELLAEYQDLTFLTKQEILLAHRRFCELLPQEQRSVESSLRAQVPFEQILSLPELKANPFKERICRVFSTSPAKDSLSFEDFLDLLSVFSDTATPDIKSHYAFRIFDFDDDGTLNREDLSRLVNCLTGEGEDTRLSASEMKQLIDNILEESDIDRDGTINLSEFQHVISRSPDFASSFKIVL

A short description of assay [6]: Counterscreen qHTS for small molecule stabilizers of the endoplasmic reticulum resident proteome: GLuc-NoTag assay (AID 1508627).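 Note: series mostly up to about 76 µM; 0% = thapsigargin alone and -100% = DMSO vehicle control.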 The gist of the method:
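Luminescence of Gaussia luciferase secreted into the medium (coelenterazine, 0.07x final, unlysed cells) was the read-out. Human SH-SY5Y neuroblastoma cells constitutively secreting untagged GLuc received compound for 19 h, then 100 nM thapsigargin for 4 h.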
A general note: A counterscreen serves to expose hits that act by an unwanted route or on another target.

A short description of assay [7]: Confirmatory qHTS for small molecule stabilizers of the endoplasmic reticulum resident proteome: Secreted ER Calcium Modulated Protein (SERCaMP) assay (AID 1508628). Note: series mostly up to about 76 µM; % is set by controls: 0 for no effect and ±100 for the full control effect; nearly all actives have a fitted effect of over 40% in size. In short, it runs like this: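 SH-SY5Y cells stably expressing GLuc-SERCaMP, treated 16 h with compound (primary 1.53, 7.67, 38.3 uM; confirmation 11 concentrations, up to 76.6 uM), then 100 nM thapsigargin for 4 h. Secreted Gaussia luciferase in medium read by coelenterazine luminescence.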

Assay [8] is described as follows: Cell Viability qHTS for small molecule stabilizers of the endoplasmic reticulum resident proteome (AID 1508629).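 Note: human SH-SY5Y neuroblastoma cells carrying the GLuc-SERCaMP reporter; compound exposure about 46 h in total before the viability read; % is set by controls: 0 for no effect and ±100 for the full control effect.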 To be noted: cell viability counter-screen, 100 nM thapsigargin for final 4 h.
A short description of assay [9]: Primary qHTS for small molecule stabilizers of the endoplasmic reticulum resident proteome: Secreted ER Calcium Modulated Protein (SERCaMP) assay (AID 1508630). Note: % is set by controls: 0 for no effect and ±100 for the full control effect. The gist of the method:
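GLuc-SERCaMP-expressing SH-SY5Y cells, pretreated 16 h with compound, are challenged with thapsigargin to empty ER calcium stores; after 4 h, coelenterazine is added directly to the medium and luminescence is imaged.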

Chain of Protein phosphatase 1D (Homo sapiens) (O15297 whole entry, looked up): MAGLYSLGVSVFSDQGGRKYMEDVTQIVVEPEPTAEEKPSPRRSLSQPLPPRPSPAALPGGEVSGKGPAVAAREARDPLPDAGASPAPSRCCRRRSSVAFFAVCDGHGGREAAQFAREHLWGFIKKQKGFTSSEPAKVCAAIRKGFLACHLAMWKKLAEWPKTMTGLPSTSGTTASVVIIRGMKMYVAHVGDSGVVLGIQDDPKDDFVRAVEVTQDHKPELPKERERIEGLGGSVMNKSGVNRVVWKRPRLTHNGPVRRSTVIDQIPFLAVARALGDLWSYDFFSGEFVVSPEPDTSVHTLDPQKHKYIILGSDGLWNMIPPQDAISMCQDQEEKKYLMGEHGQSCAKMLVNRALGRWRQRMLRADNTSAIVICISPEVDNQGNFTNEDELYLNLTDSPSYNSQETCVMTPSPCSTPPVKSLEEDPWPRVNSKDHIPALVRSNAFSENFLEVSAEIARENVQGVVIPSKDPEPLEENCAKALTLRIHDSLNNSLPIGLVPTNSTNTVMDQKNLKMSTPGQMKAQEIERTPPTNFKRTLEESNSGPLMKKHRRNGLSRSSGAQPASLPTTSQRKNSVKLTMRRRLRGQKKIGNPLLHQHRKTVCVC

For the molecule `OC(CCN1CCCCC1)(c1ccccc1)c1ccccc1`, the Potency entry in assay [1], in [2], in assay [4] and in assay [5] was “inactive” each time. Further, the molecule was classed as inactive in assay [3].

With `Nc1nc2ncc(CNc3ccc(C(=O)N[C@@H](CCC(=O)O)C(=O)O)cc3)nc2c(=O)[nH]1`, the Potency entry in [1], in assay [2], in assay [4], in [5] and in [7] was “inactive” in each case. The molecule was classed as inactive in [3] and in [6]. Moreover, the max response in assay [8] is 22.5%.

For `CN1CCN(C(c2ccccc2)c2ccccc2)CC1`, the Potency result in assay [1], in assay [2], in assay [4] and in [5] was “inactive” throughout. Also, the outcome in assay [3] and in [6] was inactive.

For the molecule `CCC(C(=O)OCCN(CC)CC)c1ccccc1` (configuration not stated), the Potency result in [1], in [2], in assay [4], in assay [5] and in assay [9] was “inactive” each time. In addition, in assay [3], the molecule was called inactive.

`CC1(C)O[C@@H]2C[C@H]3[C@@H]4CCC5=CC(=O)CC[C@]5(C)[C@@]4(F)[C@@H](O)C[C@]3(C)[C@]2(C(=O)CCl)O1`: the Potency result in [1], in assay [2], in [4] and in [5] was “inactive” in each case. The molecule was called inactive in assay [3].

As to `CCN1CCC[C@H]1CNC(=O)c1c(OC)ccc(Br)c1OC`, the Potency result in [1], in assay [2], in assay [4], in [5] and in assay [9] was “inactive” each time. In addition, in assay [3], the result was inactive.

In the case of `CCCSS/C(CCO)=C(\C)N(C=O)Cc1cnc(C)nc1N`, the Potency result in [1], in [2], in assay [4], in [5] and in [9] was “inactive” each time. For the same molecule, the molecule was called inactive in assay [3].

As for `CCOC(=O)COc1ccc2c(C)c(CCN(CC)CC)c(=O)oc2c1Cl`, the Potency in assay [1] is 21 µM (active). The Potency entry in assay [2], in [4] and in assay [5] was “inactive” in each case. In addition, the outcome in assay [3] was inactive.

As to `COc1c2occc2c(OC)c2c(=O)cc(C)oc12`, the Potency entry in assay [1], in assay [2], in assay [4], in assay [5] and in assay [9] was “inactive” in each case. Moreover, in assay [3], the call was inactive.

On to `CC(=O)CC(c1ccc([N+](=O)[O-])cc1)c1c(O)c2ccccc2oc1=O` (configuration not stated), for which the Potency in assay [1] is 1.49 µM (active). The Potency result in [2], in assay [4], in assay [5] and in assay [9] was “inactive” each time. Also, the molecule was classed as inactive in assay [3].

In the case of `CC(C)(C)NC(=O)[C@@H]1CN(Cc2cccnc2)CCN1C[C@@H](O)C[C@@H](Cc1ccccc1)C(=O)N[C@H]1c2ccccc2C[C@H]1O`, the Potency result in assay [1], in assay [2], in assay [4], in assay [5] and in assay [9] was “inactive” throughout. In addition, in [3], the outcome was inactive.

Turning to `NC(=O)c1cc[n+](CC2=C(C(=O)[O-])N3C(=O)[C@@H](NC(=O)Cc4cccs4)[C@H]3SC2)cc1`, the Potency entry in assay [1], in assay [2], in assay [4] and in [5] was “inactive” in each case. Further, the outcome in [3] was inactive.

Turning to `c1ccc(-c2ccc(C(c3ccccc3)n3ccnc3)cc2)cc1` (configuration not stated), the Potency entry in assay [1], in assay [2], in assay [4], in assay [5] and in [7] was “inactive” each time. For the same molecule, in assay [3], the outcome was inactive.

Turning to `CC(=O)OCC(=O)NCCCOc1cccc(CN2CCCCC2)c1`, the Potency entry in assay [1], in assay [2], in assay [4], in [5] and in [9] was “inactive” each time. Further, in [3], the outcome was inactive.

For the molecule `COc1cccc(CCc2ccccc2OCC(CN(C)C)OC(=O)CCC(=O)O)c1` (configuration not stated), the Potency result in [1], in assay [2], in assay [4] and in assay [5] was “inactive” each time. Moreover, in assay [3], the molecule was classed as inactive.
